Screens (PubChem BioAssay)
In the library only some 2.3% were active in any assay of this set; here they are far more common.
Shn3 3UTR inh: reduction of Shn3 3'UTR firefly luciferase signal, primary screen, Schnurri-3 inhibitor project, cell-based, Clone20 osteoblasts, set 2; Clone20 osteoblast Shn3 3'UTR firefly luciferase, 24 h; inhibition, % at 12.5 µM; AID 588674, 2011; 360,000 compounds, 0.52% hits;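 active = mean inhibition of at least 75% with every replicate also reaching 75%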;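 also: 0% = median of neutral control wells and 100% = pilot-screen positive control compound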
Jurkat NFkB inh: inhibitors of induced NF-kB luciferase reporter, primary screen, TCR NF-kB activation inhibitor project, cell-based, luminescence, uHTS | inhibition, % at 4 µM | AID 435003, 2010 | 330,000 compounds, 0.53% hits | Jurkat, PMA/ionomycin-induced NF-kB luciferase reporter; in the data active = inhibition above about 50%
aSyn UTR inh: MLPCN primary screen, SNCA 5' untranslated region | alpha-synuclein 5'UTR reporter, inhibitor activity | inhibition, % (tested at 7.5 µM) | 300,000 compounds, 0.82% hits; in the data active = inhibition above about 60%;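 also: H4 neuroglioblastoma cells stably carrying SNCA 5'UTR luciferase fusion; 0% = DMSO wells and 100% = positive control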
697 NFkB inh: inhibitors of PMA/ionomycin-induced NF-kB reporter, 697 cells, primary screen, B-cell NF-kB inhibitor project, cell-based, luminescence, uHTS; inhibition, % at 4 µM; 330,000 compounds, 0.33% hits; 697 B-cell NF-kB luciferase reporter, 16 h; AID 435022, 2010; in the data active = inhibition above about 35%
TAG inh: inhibitors of triacylglycerol accumulation, primary screen, cell-based, uHTS, fluorescence, H9c2; H9c2 cells, Nile Red lipid (TAG) fluorescence; cells loaded with 200 µM oleic acid; inhibition, % at 12.5 µM; AID 651582, 2012; 230,000 compounds, 0.66% hits;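 active = pattern-corrected inhibition of lipid staining of at least 50% with the nuclear-stain viability signal not falling by more than 50%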;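 also: 0% = DMSO wells and 100% = triacsin C control wells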
Gli-Sufu block: Gli-Sufu pathway antagonists, primary screen, luciferase luminescence, Sufu-KO-LIGHT cells, uHTS; Sufu-KO-LIGHT fibroblasts, Gli luciferase reporter luminescence; inhibition, % at 5 µM; 340,000 compounds, 0.74% hits; AID 588413, 2011;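 active = inhibition above about 55%, limit read from the data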;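 also: 0% = DMSO-treated cells and 100% = wells with medium but no cells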
Gli antag conf: Gli-SUFU pathway antagonists, confirmation, single concentration, luciferase luminescence, Sufu-KO-LIGHT cells. shares compounds with Gli-Sufu block. Gli luciferase reporter. inhibition, % at 5 µM. 2,500 compounds, 40% hits;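 active = mean inhibition at 5 µM reaching about 45%, limit read from the data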;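 also: plate controls were DMSO-treated cells for no effect and wells lacking cells for full effect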
Gli cytotox: cytotoxicity in Sufu-KO-LIGHT cells, confirmation, cytotoxicity control for Gli-SUFU antagonist project, cell-based, ATP luminescence, single concentration | shares compounds with Gli-Sufu block | cytotoxicity, % at 5 µM | 2,500 compounds, 32% hits | AID 651994, 2013;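 active = mean cytotoxicity at 5 µM above about 25%, limit read from the data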;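 also: cells exposed to compound overnight for roughly 16 to 18 hours; plate controls were DMSO wells with cells for no effect and medium without cells for full effect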
Wnt3a cs: Wnt3a reporter signal inhibition, confirmation, counter-screen for Gli-SUFU antagonist project, Wnt-LIGHT cells, luminescence, single concentration. shares compounds with Gli-Sufu block. Wnt3a-driven luciferase reporter. inhibition, % at 6.25 µM. 2,500 compounds, 20% hits. AID 651995, 2013;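 active = mean inhibition above about 25%, limit read from the data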
Numbers without * were called inactive.

`CN(CCc1ccccn1)C(=O)CC1C(=O)NCCN1Cc1ccc(-c2ccccc2)cc1` (stereo not drawn) gave Shn3 3UTR inh 10, Jurkat NFkB inh -4, aSyn UTR inh 7, 697 NFkB inh 7, TAG inh -23, Gli-Sufu block 60*, Gli antag conf 9, Gli cytotox 1 and Wnt3a cs -25.
Screening CC(=O)c1ccc(NC(=S)N2CCN(C(=S)Nc3ccc(C(C)=O)cc3)C(C)C2)cc1 (stereo not drawn) returned Shn3 3UTR inh 4, Jurkat NFkB inh 6, aSyn UTR inh 19, 697 NFkB inh 4, TAG inh 26, Gli-Sufu block 58*, Gli antag conf 9, Gli cytotox 31* and Wnt3a cs -10.
CCOc1ccccc1NC(=O)COC(=O)c1c(CC)noc1C was read as Shn3 3UTR inh 3, Jurkat NFkB inh -7, 697 NFkB inh 5, TAG inh 5, Gli-Sufu block 67*, Gli antag conf 24, Gli cytotox 9 and Wnt3a cs 1.
CCN1C(=O)CC(C(=O)NC)SC1=Nc1cc(Cl)c(O)c(Cl)c1 (stereo not drawn) was read as Shn3 3UTR inh -7, Jurkat NFkB inh 7, aSyn UTR inh -5, 697 NFkB inh -7, TAG inh 2 and Gli-Sufu block 3.
CCSc1nnc(NC(=O)c2cnccn2)s1 was read as Jurkat NFkB inh 4, aSyn UTR inh -43, 697 NFkB inh -7 and Gli-Sufu block -7.
Screening O=C(CN1C(=O)c2cccc3cccc1c23)N1CCN(c2ccccc2)CC1 returned Shn3 3UTR inh -17, Jurkat NFkB inh 1, aSyn UTR inh 0, 697 NFkB inh 22, TAG inh -5, Gli-Sufu block 93*, Gli antag conf 21, Gli cytotox 5 and Wnt3a cs -16.
`COC(=O)c1ccc(Cn2nnc3c(=O)[nH]c(C4CCCN(S(=O)(=O)c5ccccc5)C4)nc32)cc1` (stereo not drawn) gave Shn3 3UTR inh 1, Jurkat NFkB inh -6, aSyn UTR inh -10, 697 NFkB inh 0 and Gli-Sufu block 6.
For COc1ccccc1CCNC(=O)CNC(=O)c1ccc2ccccc2c1 the results were Shn3 3UTR inh 1, Jurkat NFkB inh 1, aSyn UTR inh -6, 697 NFkB inh -12, Gli-Sufu block 57*, Gli antag conf 9, Gli cytotox 9 and Wnt3a cs -27.
`CC(C)n1c(NCCc2ccccc2)nc2c1c(=O)n(C)c(=O)n2C` gave Shn3 3UTR inh 79, Jurkat NFkB inh 23, aSyn UTR inh 10, 697 NFkB inh -58, TAG inh -219, Gli-Sufu block 51, Gli antag conf 59*, Gli cytotox 38* and Wnt3a cs -5.
For COc1ccc(Cl)cc1C(=O)Nc1ccccc1N1CCN(C(=O)C(C)C)CC1 the results were Shn3 3UTR inh 16, Jurkat NFkB inh -12, aSyn UTR inh -13, 697 NFkB inh 3, TAG inh 14, Gli-Sufu block 50, Gli antag conf 24, Gli cytotox 34* and Wnt3a cs -54.
`O=C(NCc1ccccn1)c1ccc(Cn2cc(C(F)(F)F)ccc2=O)cc1` gave Shn3 3UTR inh -5, Jurkat NFkB inh 7, aSyn UTR inh -6, 697 NFkB inh 6, TAG inh 8, Gli-Sufu block 62*, Gli antag conf 10, Gli cytotox 3 and Wnt3a cs -15.
Cc1ccc(C2C=C(c3ccccc3OC(F)F)Nc3ncnn32)cc1 (stereo not drawn) was read as Shn3 3UTR inh 4, Jurkat NFkB inh -11, aSyn UTR inh 1, 697 NFkB inh 5, TAG inh -4 and Gli-Sufu block -8.
`CC(=NNC(=S)Nc1ccc(C)cc1)c1ccccn1` gave Shn3 3UTR inh 72, TAG inh -21 and Gli-Sufu block 25.
Screening CCOC(=O)c1ccc(NC(=O)c2nc[nH]c2C(=O)NCCCNC(=O)c2[nH]cnc2C(=O)Nc2ccc(C(=O)OCC)cc2)cc1 returned Shn3 3UTR inh 14, Jurkat NFkB inh 3, 697 NFkB inh 8, TAG inh 13 and Gli-Sufu block -15.
Screening CCOc1ccc(NC(=O)CCSc2nnc(C)s2)cc1 returned Shn3 3UTR inh 6, Jurkat NFkB inh 3, aSyn UTR inh -7, 697 NFkB inh 8, TAG inh 7, Gli-Sufu block 53, Gli antag conf 17, Gli cytotox -2 and Wnt3a cs 3.
Cc1cccc(OCCn2c(NC(=O)c3ccco3)nc3ccccc32)c1 was read as Shn3 3UTR inh 22, Jurkat NFkB inh 5, aSyn UTR inh 38, 697 NFkB inh -47, TAG inh -51 and Gli-Sufu block 4.
CCOc1ccc(/C=C/C(=O)c2cc(Br)ccc(=O)c2O)cc1 was read as Shn3 3UTR inh -3 and Gli-Sufu block -13.
For COc1ccc(N2CCN(S(=O)(=O)c3cc(-c4cc(C)no4)ccc3C(C)C)CC2)cc1 the results were Shn3 3UTR inh 24, Jurkat NFkB inh 23, aSyn UTR inh -1, 697 NFkB inh -73 and Gli-Sufu block 11.
For COC(=O)c1ccccc1NC(=O)NCCc1ccc(OC)c(OC)c1 the results were Shn3 3UTR inh -3, Jurkat NFkB inh -16, aSyn UTR inh 2, 697 NFkB inh -7, TAG inh -8 and Gli-Sufu block 2.
`O=C(NCc1ccccc1)C1CC2CCCC(C1)C2=O` (stereo not drawn) gave Shn3 3UTR inh 5, Jurkat NFkB inh 6, aSyn UTR inh 8, 697 NFkB inh 10, Gli-Sufu block 94*, Gli antag conf 14, Gli cytotox 18 and Wnt3a cs -12.
O=C(Cn1cc[n+](CC(=O)c2ccccc2)c1)c1ccccc1 was read as Shn3 3UTR inh 17, Jurkat NFkB inh -8, aSyn UTR inh 11, 697 NFkB inh 14, TAG inh -4 and Gli-Sufu block 5.
O=C(Nc1c(C(=O)C2CC2)oc2ccccc12)c1ccc(Cl)cc1 was read as Shn3 3UTR inh -12, Jurkat NFkB inh -12, aSyn UTR inh 32, 697 NFkB inh -8, Gli-Sufu block 86*, Gli antag conf 15, Gli cytotox 12 and Wnt3a cs -18.
